Screening results: PubChem, The Scripps Research Institute Molecular Screening Center
ADAM10 inh: inhibitors of human ADAM10. recombinant ADAM10, EDANS/DABCYL FRET peptide cleavage, 3 h. 0.62% of 370,000 active. inhibition, % at 7 µM. O14672;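 active means inhibition above a per-campaign cutoff equal to the mean of compounds falling between control-based bounds plus 3 SD, cut at about 20% in these data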;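 further: 0% = DMSO wells while the 100% control is not disclosed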
Target sequence (O14672 214-748 limits assumed): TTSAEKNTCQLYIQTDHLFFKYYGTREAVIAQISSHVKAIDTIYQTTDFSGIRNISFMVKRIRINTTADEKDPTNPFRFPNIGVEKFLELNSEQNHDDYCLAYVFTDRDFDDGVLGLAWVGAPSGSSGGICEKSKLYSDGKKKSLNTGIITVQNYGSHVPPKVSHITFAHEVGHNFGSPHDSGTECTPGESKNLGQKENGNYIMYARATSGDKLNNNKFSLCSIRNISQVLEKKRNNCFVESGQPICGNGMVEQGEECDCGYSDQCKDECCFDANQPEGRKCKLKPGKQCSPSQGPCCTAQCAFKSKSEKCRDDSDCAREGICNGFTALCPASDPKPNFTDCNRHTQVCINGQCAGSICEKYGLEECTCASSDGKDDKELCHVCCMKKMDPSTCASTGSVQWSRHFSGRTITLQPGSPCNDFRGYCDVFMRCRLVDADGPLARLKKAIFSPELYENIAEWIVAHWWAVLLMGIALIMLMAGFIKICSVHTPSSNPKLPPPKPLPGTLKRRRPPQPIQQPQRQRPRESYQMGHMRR
PLCb3 inh: blocks human PLC-beta3 enzyme activity; Purified PLC-beta3, fluorogenic substrate, fluorescence; inhibition, % at 12.2 µM; 0.18% of 370,000 active; Q01970; in the data active means inhibition above about 11%;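 further: 0% = median of compound wells on plate and 100% = full blocker control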
PLC-gamma1 inh: inhibitors of human phospholipase C gamma1; 0.84% of 370,000 active; AID 720700; purified PLC-gamma1, fluorogenic substrate, fluorescence; P19174; inhibition, % at 12.2 µM; in the data active means inhibition above about 9.5%
proKLK7 act: proKLK7 (human) activation, primary screen. activation, % at 7 µM. AID 652039. 0.9% of 370,000 active. purified proKLK7, EDANS-DABCYL substrate fluorescence; 100% is mature enzyme control, 0% vehicle. P49862;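 active means activation above the mean of all tested compounds plus 3 SD, computed per campaign excluding outliers beyond control limits, cut at about 13% in these data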
ADAM17 inh: inhibits human ADAM17; 0.83% of 370,000 active; P78536; recombinant ADAM17, EDANS/DABCYL FRET peptide cleavage; AID 720648; inhibition, % at 6.95 µM;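 active means inhibition above the mean of compounds lying between control limits plus 3 SD, set per campaign, cut at about 8.5% in these data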;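 further: 0% = DMSO-only wells as the low control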
KLK7 act conf: proKLK7 activation, confirmation; shares compounds with proKLK7 act; purified proKLK7, EDANS-DABCYL substrate fluorescence; scaled: vehicle 0, mature enzyme 100; activation, % at 7 µM; 68% of 3,200 active;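 active means activation, as change over the incubation, above the mean of all tested compounds plus 3 SD, cut at about 13% in these data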
EDANS interfere: optically interferes with EDANS-DABCYL signal, flagging KLK7 hits. shares compounds with proKLK7 act. EDANS-DABCYL substrate fluorescence interference, no enzyme, 4 h; solvent 0%, active enzyme control 100%. activation, % at 7 µM. 80% of 3,200 active. AID 686952;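 active means activation above the all-compound mean plus 3 SD, ignoring values outside control-based bounds, cut at about 4.8% in these data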;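 further: value is the 4 h activation minus the activation read at time zero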
EDANS interf: EDANS fluorescence interference in dose response, no enzyme; EDANS-DABCYL peptide fluorescence interference; shares compounds with proKLK7 act; EC50, µM; 20% of 250 active;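 active means compounds that raise the fluorescence signal in this interference counterscreen, with EC50 at or below 10 µM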;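 further: intact quenched peptide substrate alone read at 355 nm excitation and 520 nm emission; signal is fluorescence gain from T0 to T4 after four hours at room temperature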
* = called active by the depositor; i = inactive; · = no result given. Compounds with a hit are over-represented: about 2.9% of the library has one in this group of screens.

SMILES	ADAM10 inh	PLCb3 inh	PLC-gamma1 inh	proKLK7 act	ADAM17 inh	KLK7 act conf	EDANS interfere	others
CN(Cc1cn(CC2CCCCC2)nn1)S(=O)(=O)c1ccccc1Br	0.5	0.6	-0.3	-0.2	-2.7	·	·
O=C(Nc1nccs1)c1cc(N2CCOCC2)nc2ccccc12	-27.4	i	i	18.2*	-16.2	14.3*	12.4*
Cc1cccc(-n2c3nc(=O)[nH]c(=O)c-3cc3c(C)nn(-c4ccccc4)c32)c1C	i	-364	-328	14*	i	46*	58*
COc1ccc(F)cc1S(=O)(=O)N1CCCN(S(=O)(=O)c2cc(F)ccc2OC)CC1	-1.5	5.1	3.8	0.4	0.0	·	·
N#CC1=C(SCC(=O)c2cc3ccccc3oc2=O)NC(=O)C(C#N)C12CCCC2 (stereo not drawn)	-155.0	-71.9	-50.7	27.0*	-42.2	54.8*	53.8*
CS(=O)(=O)N(Cc1ccc(C(=O)NC2CCCCC2O)cc1)c1ccccc1 (stereo not drawn)	-2.2	-0.6	1.7	0.2	-1.5	·	·
O=C(C=Cc1ccco1)c1cc(Cl)ccc1O	-21.7	-35.9	-28.5	35.3*	-7.5	-0.1	1.4
CC(NC(=O)c1ccco1)c1nc(-c2ccccc2)no1 (stereo not drawn)	-4.0	-3.9	-1.2	-0.2	0.4	·	·
O=C(Nc1ccc2nsnc2c1)C1CC1	-291.5	-200.3	-190.4	8.2	-90.1	·	·
CCOC(=O)C1=C(CSc2nc(CC)c(C)cc2C#N)OC(N)=C(C#N)C1c1ccc(OC)cc1 (stereo not drawn)	-122.3	-204.2	-184.4	5.3	-28.2	·	·
COc1ccc(-c2cc(-c3nnc(SCC(=O)Nc4ccccc4-c4ccccc4)n3N)[nH]n2)cc1	6.0	-2.0	-2.9	0.6	2.0	·	·
Cc1ccc2nc(-c3ccc(NC(=O)Cc4cccs4)cc3)[nH]c2c1	-270.3	-225.8	-35.3	52.4*	-113.8	8.2	2.9
CCn1c2ccccc2c2cc(C=NNC(=O)c3cc(-c4ccc(OC)cc4)n[nH]3)ccc21	-186.5	-341.2	-238.3	50.3*	-35.4	-13.1	-32.5
CN(C)CCCNS(=O)(=O)c1ccc(N2CCC(c3ccc(Cl)cc3)=N2)cc1	i	i	i	24.0*	i	65.6*	61.6*
CC(C)N(Cc1nc(-c2ccccc2)no1)S(=O)(=O)c1ccccc1	-13.8	-0.6	3.5	0.2	0.5	·	·
CCN(CC)CCCNc1oc(-c2cccc(Cl)c2)nc1C#N	i	i	i	41.4*	-190.2	8.8	18.1*
CC1CN(Cc2c(O)ccc3c(=O)c(-c4ccccc4Cl)coc23)CC(C)O1 (stereo not drawn)	i	i	i	89.7*	-369.6	26.1*	29.6*
COC(=O)C1CN(Cc2ccc(F)cc2)CCS(=O)(=O)N1Cc1cn(Cc2ccc(Cl)cc2)nn1 (stereo not drawn)	11.6	0.7	1.8	0.1	1.5	·	·
C=CCn1c(=N)c(C(=O)NCCCOC)cc2c(=O)n3cccc(C)c3nc21	i	i	i	119.6*	i	56.1*	65.5*
COCCn1c(=NC(=O)c2ccc(S(=O)(=O)N3CCc4ccccc4C3)cc2)sc2cc(S(N)(=O)=O)ccc21	-489.4	i	i	304.8*	-175.8	63.0*	80.0*
Cc1ccc(-c2ccnc(-c3ccc(O)cc3)n2)cc1	17.2	0.5	2.5	-0.7	2.9	·	·
CCN(CC)C(=O)CC[C@@H]1CC[C@]2(CCCN(C(=O)c3ccno3)C2)O1	-4.3	1.3	1.3	0.3	-3.3	·	·
C=CCNC(=O)CN(C(=O)c1csc2ccc(Cl)cc12)c1cccc(Br)c1	5.1	2.5	1.9	0.1	3.8	·	·
CCCCC1C2C(=O)N(c3ccccc3)C(=O)C2ON1c1ccccc1 (stereo not drawn)	0.9	-6.7	1.0	0.7	-1.1	·	·
Cc1ccc(C2C3=C(CC(C)(C)CC3=O)Nc3onc(C)c32)cc1 (stereo not drawn)	i	i	-484.1	14.7*	-223.4	-3.0	-7.7
SMILES	ADAM10 inh	PLCb3 inh	PLC-gamma1 inh	proKLK7 act	ADAM17 inh	KLK7 act conf	EDANS interfere	others
CC(C)(C)c1ccc(-c2nnc(SCC(=O)c3ccc4ccccc4c3)n2-c2ccc(Cl)cc2)cc1	-1.4	-2.9	-1.8	0.5	-0.7	·	·
COc1cc(/C=C2\S/C(=N/S(=O)(=O)c3ccc(C)cc3)NC2=O)c([N+](=O)[O-])cc1OC	5.6	-127.4	-87.5	1.2	0.2	·	·
O=C(Nc1nc(-c2ccccc2)cs1)C1CCCN(S(=O)(=O)c2cccc([N+](=O)[O-])c2)C1 (stereo not drawn)	-1.9	-1.4	-2.8	0.3	-1.9	·	·
COP(=O)(c1ccc(N(C)C)cc1)C(O)c1ccccc1 (stereo not drawn)	-11.7	-1.8	-2.6	29.3*	-6.6	0.3	0.4
CCN1CCN(c2cc(C)c3cc(NC(=O)c4ccc(C)c(C)c4)ccc3n2)CC1	-10.7	-31.8	-13.3	29.3*	3.0	30.3*	23.9*	EDANS interf=i
CCCNC(=S)Nc1ccc2nc(-c3ccccn3)c(-c3ccccn3)nc2c1	-335.9	i	-372.4	16.1*	-79.3	44.2*	54.3*
Cc1cc(C(=O)O[C@H]2CCC[C@@]3(C(=O)N(Cc4ccccc4)c4ccccc43)[C@H]2NC(=O)CCc2ccccc2)no1	15.5	6.8	7.0	0.4	7.2	·	·
Cc1noc(C)c1C(C)C1=CCCCC1 (stereo not drawn)	4.3	3.9	-1.1	-0.3	-1.6	·	·
COc1ccc(N2C(=O)CC(N3CCN(Cc4ccc5c(c4)OCO5)CC3)C2=O)cc1 (stereo not drawn)	-7.5	-3.5	-0.4	53.0*	-5.2	0.3	0.3
C=CCn1c(-c2cccs2)nc2nc3ccccc3nc21	i	i	i	21.6*	i	70.2*	82.5*
C=CCn1c(N)c(C(=O)OC(C)(C)C)c2nc3ccccc3nc21	i	i	i	45.9*	i	79.8*	70.9*
COc1cc(C2Nc3ccc4ccccc4c3C3=C2C(=O)CC(C)(C)C3)ccc1OCC(=O)O (stereo not drawn)	i	i	i	16.3*	i	-60.1	-54.4
CC(=O)c1cccc(NC(=O)CSc2n[nH]c(=O)n2C2CC2)c1	-1.1	-1.0	1.5	51.6*	-0.7	-1.2	0.7
Cc1ccc(-c2cc(C(=O)NN=Cc3c4ccccc4cc4ccccc34)[nH]n2)cc1C	-10.2	-9.1	-8.5	-3.0	-3.9	·	·
OCc1ccccc1-c1cnc2cccnn12	i	i	i	82.0*	i	66.5*	78.6*
CCC(C(=O)NCc1cccnc1)n1nc(C)n2c(cc3occc32)c1=O (stereo not drawn)	-8.6	-15.3	-2.6	0.3	-5.6	·	·
CCN(C[C@H]1N[C@@](CC)(C(=O)OC)[C@H]2C(=O)N(Cc3ccccc3)C(=O)[C@@H]12)C(=O)C1CCCCC1	-4.0	3.4	-0.1	0.1	-4.5	·	·
